Holding throughout (assay): NCI-60 one-dose screen, 48 h (100 = growth as untreated, 0 = no growth, -100 = all killed)
In one assay the test system is NCI-H522 lung. Conditions: 10 µM unless noted.
Another assay concerns A549/ATCC NSCLC. Conditions: 10 µM unless noted.
The subject of another assay is COLO 205 colon. The following applies: 10 µM.
A further assay deals with HT29 colon. Conditions: 10 µM unless noted.
The next assay has as its system SNB-75 CNS. The following applies: 10 µM unless noted.
For a further assay, the system named is PC-3 prostate. Conditions: 10 µM unless noted.
The next assay relates to SK-MEL-28 melanoma. Conditions: 10 µM unless noted.
Another assay concerns CAKI-1 renal. Conditions: 10 µM unless noted.
The test system of the next assay is CCRF-CEM leukemia. Conditions: 10 µM unless noted.
In a further assay the test system is SR leukemia. Conditions: 10 µM.
The next assay relates to RPMI-8226 leukemia. The following applies: 10 µM unless noted.
For a further assay, the system named is OVCAR-5 ovarian. The following applies: 10 µM unless noted.
Another assay concerns IGROV1 ovarian. The following applies: 10 µM.
Another assay has as its system MCF7 breast. The following applies: 10 µM unless noted.
In another assay the test system is SK-MEL-5 melanoma. Conditions: 10 µM unless noted.
The test system of a further assay is EKVX NSCLC. Conditions: 10 µM unless noted.
A further assay concerns OVCAR-3 ovarian. The following applies: 10 µM unless noted.
The subject of another assay is HS 578T breast. The following applies: 10 µM unless noted.

Structures are written as SMILES. Compounds without any hit were thinned out: in the full panel of roughly 83,000, 20% have a hit.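 Values shown are percent growth following 48 h exposure of cells in 96-well plates to a single concentration of compound; below 10 was considered active.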 A number with no mark means an inactive call. Activity calls are given as the source filed them.

`Cc1ccc(N)cc1[As]=[As]c1cc(N)ccc1C` (stereo not given): the growth in the assay with NCI-H522 lung was -88.2% (active); in the assay on A549/ATCC NSCLC, 69.8%; with COLO 205 colon, -69.3% (active); with HT29 colon it was -84.6% (active); with SNB-75 CNS, -99.6% (active); in the assay on PC-3 prostate, -89.9% (active). Also, the growth with SK-MEL-28 melanoma is -94.2% (active); in the assay with CAKI-1 renal it was -91.2% (active); in the assay with CCRF-CEM leukemia it was -38% (active); with SR leukemia it was -43.7% (active); with RPMI-8226 leukemia, -40.2% (active); in the assay with OVCAR-5 ovarian, -90.6% (active). Besides, the growth with IGROV1 ovarian was -90.8% (active); in the assay on MCF7 breast, -74.9% (active).

Take `CCC(C)/C=C(C)/C=C/C(=O)c1c(O)c(-c2ccc(O)cc2)c[nH]c1=O` (stereo not given): the growth with NCI-H522 lung is 34.1%; with A549/ATCC NSCLC, 63.1%; with COLO 205 colon, 105%; in the assay with HT29 colon, 14.3%; in the assay on SNB-75 CNS, 51.5%; in the assay on PC-3 prostate, 45%. For the same compound, the growth in the assay on SK-MEL-5 melanoma is 63.4%; in the assay with SK-MEL-28 melanoma, 91%; in the assay with EKVX NSCLC, 58%; with CAKI-1 renal, -16.5% (active); with CCRF-CEM leukemia, 16.2%; in the assay on SR leukemia, 13%. Besides, the growth in the assay on RPMI-8226 leukemia is 41.6%; in the assay with IGROV1 ovarian, 40.7%; in the assay on OVCAR-3 ovarian, 40.7%; in the assay with MCF7 breast, 18.6%.

Turning to `CC1(C)N=C(N)N=C(N)N1c1ccc(OCCCCOc2ccc(S(=O)(=O)F)cc2)c(Cl)c1`, the growth in the assay on NCI-H522 lung was 5.92% (active); with A549/ATCC NSCLC, 11.2%; with COLO 205 colon, 20.4%; in the assay with HT29 colon, 8.74% (active); in the assay with SNB-75 CNS, 38.3%; with PC-3 prostate, 5.85% (active). For the same compound, the growth is 9.68% (active) with SK-MEL-5 melanoma; 44.5% with CAKI-1 renal; 16% in the assay with CCRF-CEM leukemia; 30.7% with OVCAR-5 ovarian; 33.1% in the assay on IGROV1 ovarian; 28.4% with OVCAR-3 ovarian. Further, the results for the growth in the assay on HS 578T breast and in the assay on MCF7 breast were 60.3% and 9.19% (active), respectively.

Take `O=CN1N=C(c2ccccc2)CC1c1sc(N(CCCl)CCCl)nc1Cl` (stereo not given): the growth in the assay on NCI-H522 lung is 70.8%; with A549/ATCC NSCLC, 88.4%; in the assay with COLO 205 colon, 95.5%; with HT29 colon, 92.2%; with SNB-75 CNS it was 72%; in the assay with PC-3 prostate it was 82.5%. Besides, the growth in the assay on SK-MEL-5 melanoma was 98.5%; in the assay on SK-MEL-28 melanoma it was 98.7%; in the assay on EKVX NSCLC, 89.5%; with CCRF-CEM leukemia it was 104%; with SR leukemia, 91.2%; with OVCAR-5 ovarian it was 90.6%. Moreover, the growth in the assay on IGROV1 ovarian was 96%; in the assay on HS 578T breast, 90.2%; in the assay with MCF7 breast, 90.1%.

As to `COC1=CC(=O)OC(CCc2ccc3c(c2)OCO3)C1` (stereo not given), the growth was 76.9% with NCI-H522 lung; 96% in the assay with A549/ATCC NSCLC; 108% with COLO 205 colon; 97.1% with HT29 colon; 96.3% in the assay on SNB-75 CNS; 106% with PC-3 prostate. Also, the growth in the assay with SK-MEL-28 melanoma is 117%; in the assay on EKVX NSCLC it was 122%; with CAKI-1 renal, 120%; in the assay on CCRF-CEM leukemia, 85.4%; in the assay on SR leukemia, 122%; in the assay with RPMI-8226 leukemia it was 107%. The growth in the assay with OVCAR-5 ovarian was 101%; with IGROV1 ovarian, 116%; in the assay with OVCAR-3 ovarian it was 122%; in the assay with HS 578T breast, 109%; in the assay with MCF7 breast, 86.9%.

Consider `CCC(CO)NC1CCCCC1` (stereo not given), for which the growth with NCI-H522 lung is 68.1%; in the assay with A549/ATCC NSCLC, 93.8%; in the assay on COLO 205 colon, 43.2%; in the assay with HT29 colon, 5.74% (active); in the assay with SNB-75 CNS, 81.6%; in the assay on PC-3 prostate, 92.2%. In addition, the growth with SK-MEL-28 melanoma was 102%; in the assay on EKVX NSCLC it was 90%; in the assay on SR leukemia, 1.74% (active); in the assay on RPMI-8226 leukemia, 97.6%; in the assay on OVCAR-5 ovarian, 92.4%; in the assay on IGROV1 ovarian, 53.9%. The growth is 100% in the assay on OVCAR-3 ovarian, 91.2% in the assay with HS 578T breast and 63.4% in the assay on MCF7 breast.

As to `CC(/C=N/N=C(N)N)=N/N=C(N)N`, the growth in the assay on NCI-H522 lung was 117%; with A549/ATCC NSCLC, 106%; in the assay with COLO 205 colon, 81.7%; in the assay on HT29 colon it was 91.8%; with SNB-75 CNS it was 71.5%; in the assay with PC-3 prostate it was 108%. Also, the growth is 107% with SK-MEL-5 melanoma; 92.9% in the assay on EKVX NSCLC; 83% with CAKI-1 renal; 90.1% in the assay with CCRF-CEM leukemia; 78.4% in the assay with SR leukemia; 95.7% in the assay on RPMI-8226 leukemia. For the same compound, the growth in the assay with OVCAR-5 ovarian is 84.4%; in the assay with OVCAR-3 ovarian it was 79.8%; in the assay on HS 578T breast it was 88.6%; with MCF7 breast, 98.1%.

With `O=C(c1cccs1)C1NO[N+]([O-])=C1c1cccs1` (stereo not given), the growth is -92.1% (active) with NCI-H522 lung; 86.9% in the assay with A549/ATCC NSCLC; 6.64% (active) with COLO 205 colon; 57.1% in the assay with PC-3 prostate; 112% with SK-MEL-5 melanoma; 65.8% in the assay on SK-MEL-28 melanoma. Also, the growth is 102% with EKVX NSCLC; -62.9% (active) in the assay on CAKI-1 renal; -40.3% (active) with CCRF-CEM leukemia; 22.4% in the assay with SR leukemia; 14.1% in the assay on RPMI-8226 leukemia; 7.37% (active) in the assay with IGROV1 ovarian. In addition, the growth in the assay on OVCAR-3 ovarian was -10.4% (active); in the assay with MCF7 breast it was 81.8%.

On to `O=C1NC(=O)C(CN2C(=O)C3(c4ccccc42)[C@H](Cl)C(=O)N3c2ccccc2)C(=O)N1` (stereo not given in full), for which the growth is 51.4% with NCI-H522 lung; 77.3% in the assay on A549/ATCC NSCLC; 102% in the assay with COLO 205 colon; 98.3% with HT29 colon; 52.7% in the assay with SNB-75 CNS; 83.6% in the assay on PC-3 prostate. The growth in the assay with SK-MEL-5 melanoma was 78.6%; in the assay on SK-MEL-28 melanoma it was 76.8%; in the assay with EKVX NSCLC, 79.3%; in the assay with CAKI-1 renal, 85.7%; with CCRF-CEM leukemia, 54.4%; in the assay with SR leukemia, 15.2%. The growth is 63.1% in the assay on RPMI-8226 leukemia; 84.6% with OVCAR-5 ovarian; 49.4% in the assay with IGROV1 ovarian; 71% in the assay on HS 578T breast; 18.4% in the assay with MCF7 breast.

As for `O=[As]c1ccc(C(=O)c2ccc(Oc3ccccc3)cc2)cc1` (stereo not given), the growth was -95.4% (active) with NCI-H522 lung; -94.8% (active) with A549/ATCC NSCLC; -89.2% (active) in the assay on COLO 205 colon; -77.6% (active) in the assay on HT29 colon; -92% (active) in the assay on SNB-75 CNS; -61.4% (active) with PC-3 prostate. In addition, the growth in the assay on SK-MEL-5 melanoma was -100% (active); with SK-MEL-28 melanoma, -96.3% (active); with EKVX NSCLC, -80.8% (active); with CAKI-1 renal, -53.7% (active); in the assay with CCRF-CEM leukemia, -33.1% (active); with SR leukemia it was -23.9% (active). Besides, the growth is -49.2% (active) in the assay on RPMI-8226 leukemia; -54.1% (active) in the assay with IGROV1 ovarian; -93.9% (active) with OVCAR-3 ovarian; 59.7% with HS 578T breast; -48.6% (active) with MCF7 breast.

Values taken from PubChem BioAssay (NCI).
